Screening data from PubChem.
Sampled rows, rich in hits. Any-hit rate of the full collection: about 3.5%.
GPR151 activ = activates the human receptor GPR151 | PathHunter beta-arrestin GPR151 cells, luminescence | activation, % at 11.2 µM | actives 1% (n = 650,000) | AID 1508602; in the data active means activation above about 4.9%;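 further: 0% = median of compound wells and 100% = cells with positive control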
TEAD-YAP block = TEAD-YAP interaction inhibition; HEK-TIYL cells, TEAD-Gal4/YAP UAS-luciferase luminescence; inhibition, % at 9.12 µM; actives 1.4% (n = 640,000); AID 1259422; in the data active means inhibition above about 32%;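 further: 0% = median of test compound wells and 100% = reference inhibitor wells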
FBW7 act = human FBW7 E3 ligase activation, primary screen; AlphaScreen FBW7–phospho-cyclin E peptide binding, activator screen; AID 1259310; actives 0.13% (n = 650,000); normalized activity (activation), % at 26.1 µM; Q969H0; in the data active means normalized activity above about 1.9%;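 further: purified mutant Fbw7 with reduced substrate affinity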
MITF primary = human MITF inhibition, primary screen; AID 1259374; inhibition, % at 2.6 µM; AlphaScreen MITF homodimerization, bead proximity signal; actives 0.91% (n = 650,000); O75030; in the data active means inhibition above about 50%;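 further: 0% = vehicle wells with protein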
Target sequence (O75030 whole entry, looked up): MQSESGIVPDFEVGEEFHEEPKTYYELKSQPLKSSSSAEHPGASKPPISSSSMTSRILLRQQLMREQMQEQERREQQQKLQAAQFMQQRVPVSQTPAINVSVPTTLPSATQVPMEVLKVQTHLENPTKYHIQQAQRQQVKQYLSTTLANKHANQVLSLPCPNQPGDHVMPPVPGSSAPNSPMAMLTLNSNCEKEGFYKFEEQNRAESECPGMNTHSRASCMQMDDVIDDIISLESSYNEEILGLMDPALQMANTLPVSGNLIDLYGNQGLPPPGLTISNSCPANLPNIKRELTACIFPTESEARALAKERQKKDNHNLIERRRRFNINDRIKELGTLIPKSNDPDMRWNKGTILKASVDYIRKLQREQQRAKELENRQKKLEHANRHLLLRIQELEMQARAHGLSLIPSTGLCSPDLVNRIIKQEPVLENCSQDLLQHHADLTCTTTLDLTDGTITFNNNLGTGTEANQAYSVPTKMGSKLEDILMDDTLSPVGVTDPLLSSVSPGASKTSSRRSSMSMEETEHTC
An asterisk follows results filed as active.

SMILES | GPR151 activ | TEAD-YAP block | FBW7 act | MITF primary
Cc1ccsc1/C=C1\CCc2ccccc2C1=O | -11 | 68* | 0 | -3
CCOC(=O)CNC(=O)c1sc2nc(C)nc(N(C)c3ccc(C(C)C)cc3)c2c1C | 1 | 0 | 2.3* | 15
CCN1C(=O)/C(=C2/Sc3ccc(Cl)cc3N2C)SC1=Nc1ccc2ncccc2c1 | 0 | 5 | 0 | 7
O=C(CN1CCN(c2ccccn2)CC1)NCc1ccccc1 | 2 | 2 | 1 | -7
O=C(NCc1ccccc1)c1ccc(-c2ccc(N3CCOCC3)nc2)s1 | 0 | 11 | 0 | 12
O=C(Cc1ccc2c(c1)OCCO2)Nc1ccc2ccccc2c1 | 0 | 42* | 0 | 0
O=C(N/N=C/c1ccco1)c1cc(O)c(O)c(O)c1 | -1 | -2 | 0 | 87*
CCCNc1nc(N2CCc3ccccc3C2)nc2c1ncn2-c1ccsc1 | 0 | -26 | 0 | 22
CC1=C(C(=O)NCCc2ccc(S(N)(=O)=O)cc2)C2(CCC(C)CC2)OC1=O (stereo not given) | -2 | -7 | 2.0* | 19
OCCNCCCCOc1cccc(Cl)c1Cl | -4 | 13 | 1 | 35
CC(=O)c1c(C)[nH]c(C(=O)CSc2nnc(NCc3ccccc3)s2)c1C | 0 | 42* | 0 | -3
Cc1oc2c(c1C(=O)N1CCN(C)CC1)C(=O)c1ccccc1C2=O | -1 | 48* | 0 | 20
COc1cccc(-c2nc(CS(=O)CC(=O)NCC(OC)OC)c(C)o2)c1 (stereo not given) | 1 | 1 | 0 | -1
CCCCNc1nc2cc(OC)c(OC)cc2c2nc(-c3cccnc3)nn12 | 0 | -14 | 0 | -7
COc1ccccc1N1CCN(Cc2cc(COC(C)C)c3cccnc3c2O)CC1 | 1 | 35* | -1 | 82*
COc1cc2c(cc1NC(=O)c1ccccc1Cl)oc1ccccc12 | 0 | -41 | 0 | -14
CCOCCCNc1ncnc2c1cnn2C | 0 | 1 | 1.9* | -14
CCOc1cc(/C=N/Nc2ccc(S(=O)(=O)O)cc2)ccc1O | 0 | 18 | 0 | 47
O=C(N/N=C/c1cccc(I)c1)c1cc(Br)ccc1O | 2 | -31 | 0 | 0
CCOC(=O)C(NC(=O)CC)(Nc1sc2c(c1C(=O)OC)CCN(C)C2)C(F)(F)F (stereo not given) | -1 | -11 | 3.4* | -6
Nc1ccc2c(c1)OC1(CCCC1)O2 | -1 | 94* | -1 | 11
COc1cc(/C=N/N2C(=O)c3cccc4cccc(c34)C2=O)cc(OC)c1OC | -1 | -2 | 0 | 12
CC(=O)N(Cc1ccc(F)cc1)C1=C(NCc2ccccc2)C(=O)c2ccccc2C1=O | -3 | 59* | 0 | 4
Cc1csc(NC(=O)CSc2nnc(-c3cccnc3)n2-c2ccccc2C)n1 | 1 | 62* | 0 | -2
CN1CCN(CC(=O)N2CCC(c3ncncc3-c3ccncc3)CC2)CC1 | 1 | -3 | 0 | -5
SMILES | GPR151 activ | TEAD-YAP block | FBW7 act | MITF primary
COc1cc(OC)cc(C(=O)c2c(N)sc3c2CCCC3)c1 | 0 | 3 | 0 | -11
CCN1CCN(C2CCN(Cc3cccc([N+](=O)[O-])c3)CC2)CC1 | 2 | 8 | 0 | 23
Cc1nnc(SCC(=O)N2CCN(c3ccccc3)CC2)[nH]c1=O | 4 | 0 | 0 | 6
CCSc1nc2scc(C(F)(F)F)n2c(=O)c1C(=O)NCc1ccc(OC)cc1 | 1 | 2 | 0 | 5
O=C(Nc1nc(-c2cccs2)cs1)c1ccc(Br)cc1 | 0 | -25 | 0 | -14
COC(=O)c1ccc2nc(C)cc(Nc3ccc(C(=O)O)cc3)c2c1 | 1 | 11 | 0 | 18
Cc1cc(N2CCN(c3ccccc3)CC2)nc(NCc2ccccc2)n1 | 0 | 12 | 0 | 3
CC(O)CC(=O)NNC(=S)Nc1ccc(Cl)c(Cl)c1 (stereo not given) | 0 | 3 | 0 | -1
C[C@@H]1C[C@@H]2O[C@H]2C=CC=CC(=O)Cc2c(Cl)c(O)cc(O)c2C(=O)O1 | -1 | 52* | 0 | -10
COC(=O)c1ccc(Nc2nc(NCc3ccco3)c3ccccc3n2)cc1 | -6 | 75* | 0 | -12
Cc1ccccc1OCC(=O)Nc1nc(-c2ccccc2)cs1 | 0 | -12 | 0 | -1
OCCC1CCCCN1c1ccnc2c(-c3cccc(O)c3)cnn12 (stereo not given) | -1 | 95* | 0 | 4
CC(C)(C)c1cc(C(=O)N2CCC(C(=O)c3nccs3)CC2)n[nH]1 | -1 | -2 | 0 | 6
COc1ccc(CCNC(=O)c2cccc(Nc3ccc(-n4ccnc4)cc3)n2)cc1 | 0 | 49* | 0 | 4
O=C(OCc1cc(=O)oc2cc(O)c(O)cc12)c1cc(Cl)ccc1[N+](=O)[O-] | 1 | 6 | 0 | 64*
COC(=O)c1cnc(N2CCN(Cc3ccc4c(c3)OCO4)CC2)c2ccccc12 | -1 | 9 | 0 | 2
OCCNc1nc(N2CCOCC2)nc2c1ncn2-c1ccccc1 | 0 | 48* | 0 | 5
O=c1c2cc(O)c(O)cc2oc2cc(O)c(C3OC(CO)C(O)C(O)C3O)c(O)c12 (stereo not given) | 1 | -12 | 0 | 59*
CCn1nc(-c2cccc(Cl)c2)nc2c(=O)n(C)c(=O)nc1-2 | -9 | -52 | 0 | -12
CSc1ccc(-c2cc(=O)c3cc(O)ccc3o2)cc1 | -3 | 44* | 0 | -5
COc1ccc(CCNc2cc(-c3ccccc3)nc(N)n2)cc1 | 0 | 42* | 0 | 3
COc1ccc(NC2=CC(=O)CC(c3ccccc3)C2)c(OC)c1 (stereo not given) | 0 | 48* | 1 | 16
CCN1/C(=C/c2ccc3ccc(C)cc3[n+]2C)Sc2ccccc21 | 2 | 90* | 0 | 20
Cc1ccc(CN2CCc3nnc(CNC(=O)c4ccccn4)n3CC2)cc1 | -1 | 11 | 0 | 8
O=C1CCCN1CCCNc1nc(Nc2ccccn2)nc2c1ncn2-c1ccccc1 | 1 | 21 | 0 | 6
COc1ccc(C(=O)Nc2cnc(NC(=O)c3cccs3)cc2C)cc1 | -2 | 37* | 0 | -7
O=C(c1cc2c(s1)CCC2)N1CCC(c2ccncc2)CC1 | -1 | 33* | 0 | 17
O=C(c1n[nH]c(=O)c2ccccc12)N1CCN(c2cccc(Cl)c2)CC1 | 0 | 55* | 0 | -5
O=C(Nc1cnn(C23CC4CC(CC(C4)C2)C3)c1)c1cnn2cc(Br)cnc12 | -1 | 3 | 0 | 37
O=C(O)c1cc(-c2ccc([N+](=O)[O-])cc2)nc2ccccc12 | -2 | 6 | 0 | -1
